# Test results: PubChem BioAssay AID2094 (Broad Institute, 2009)
# Out of some 300,000 compounds screened, about 1,200 (0.4%) were called active. The list comes from a sample in which actives are over-represented; it also holds similar structures and randomly drawn compounds. A number with no mark means an inactive call. Rule as the data show it: active = activity change below about -75% (passing the limit was not always enough); inconclusive = no clear call, values can overlap the other calls.
# Test: modulation of AI-2 quorum-sensing luminescence – JMH597 strain, luminescence/OD600 ratio, primary screen (AID 2094);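 also: luminescence divided by OD600 gain over 9 h not by final OD600 alone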
# Conditions: Vibrio harveyi JMH597 AI-2 luminescence/OD600 ratio, 9 h; at 7.5 µM; stronger effect = lower value; 0 = neutral-control median; strain lacks LuxN and CqsS sensors
row,Compound,activity change
1,COc1ccc(C(=O)NCc2nnc(SCC(=O)NC3=NCCS3)n2C)cc1,-5.32%
2,COc1cc(C(=O)OCC(=O)NC(C)CCc2ccccc2)cc(OC)c1OC (stereo unspecified),17.1%
3,O=C(Nc1cccnc1)c1cccc(S(=O)(=O)N2CCCC2)c1,6.26%
4,CCN(CC)c1ccc(S(=O)(=O)N2CCCCC2)cc1NC(=O)C1=COCCO1,0.314%
5,O=c1c2sccc2nc(SCc2cc(=O)n3ccccc3n2)n1-c1ccc(Br)cc1,19.6%
6,O=C(Cc1ccc(F)cc1)N/N=C/c1ccc2c(c1)OCO2,14.4%
7,C=CS(=O)c1sc(Cl)c(N2CCOCC2)c1[N+](=O)[O-] (stereo unspecified),-83.3% (active)
8,COc1cccc(NC(=O)NCCN2CCCCC2)c1,8.92%
9,Cc1ccc(NS(=O)(=O)c2ccc3c(c2)NC(=O)CO3)cc1,-85.9% (active)
10,Cc1ccc(CCCOC(=O)C[N+]2(C)CCCCC2)cc1,20.1%
11,CCOc1ccc(/C=N\NC(=O)c2c(C)nc3cc(C)ccn23)cc1,2.9%
12,CC(=O)Oc1ccc2c(=O)oc(-c3ccc([N+](=O)[O-])cc3)nc2c1,9.78%
13,CSCCC(NC(=O)c1ccco1)C(=O)Nc1cc(C)ccn1 (stereo unspecified),30%
14,S=C(NCc1ccc(Cl)cc1)NC12CC3CC(CC(C3)C1)C2,-20.7%
15,COC(=O)c1ccc(CSc2nncn2N)cc1,26.7%
16,Oc1ccc(N=Nc2nccs2)c(O)c1,-86.3% (active)
17,O=S(=O)(Nc1ccccn1)c1cccc(S(=O)(=O)c2ccc(Cl)cc2)c1,3.88%
18,CO/N=C/CC(=O)c1ccc(OC)cc1,8.95%
19,CN(C)S(=O)(=O)c1ccc(Oc2ccc(S(=O)(=O)N(C)C)cc2)cc1,-86.2% (active)
20,O=C(COc1ncnc2c(Cl)cc(Cl)cc12)N1CCN(S(=O)(=O)c2ccccc2)CC1,8.92%
21,Cc1ccc(/C=C/C(=O)Nc2ccc([N+](=O)[O-])c(NC(=O)/C=C/c3ccc(C)o3)c2)o1,34.4%
22,O=C1CCCc2nn(-c3ccccc3)nc21,8.67%
23,CCCCCCC12CCC(C(=O)O)(CC1)CC2,24.4%
24,COc1ccccc1NC(=O)COC(=O)Cc1ccc(S(=O)(=O)N2CCCCC2)s1,2.99%

row,Compound,activity change
1,CC(OC(=O)CNS(=O)(=O)/C=C/c1ccccc1)C(=O)Nc1ccc(S(=O)(=O)N2CCCC2)cc1 (stereo unspecified),11.2%
2,Cc1nc(CN2CCN(C(=O)CCc3nnc(Cc4c[nH]c5ccccc45)o3)CC2)cs1,18%
3,CN(C)S(=O)(=O)c1ccc(NC(=O)N2CCOCC2)cc1,11.7%
4,CCCc1ccc(OCCNC(=O)c2ccccc2Br)cc1,28.5%
5,O=C1COc2ccc(S(=O)(=O)Nc3ccc(OC(F)(F)F)cc3)cc2N1,-94.2% (active)
6,CCC(NC(=O)c1cc(COc2ccc(F)c(F)c2)on1)c1ccncc1 (stereo unspecified),14%
7,O=C(/C=C/c1ccc2c(c1)OCCO2)c1ccc(O)cc1,-84.5% (active)
8,O=C(CC1SCCNC1=O)Nc1ccc(Cl)cc1 (stereo unspecified),-15%
9,CC(=O)N1c2ccc(S(=O)(=O)N3CCC(C(=O)NC4CCCC(C)C4C)CC3)cc2CC1C (stereo unspecified),26.4%
10,O=C(Nc1ccccc1Cl)/C(Cl)=C(\Cl)S(=O)c1ccccc1 (stereo unspecified),-84.8% (active)
11,O=C(Cn1cnc2ccccc2c1=O)Nc1cccc(S(=O)(=O)N2CCCCC2)c1,-81.4% (active)
12,COc1ccc(Cc2nnc(N/N=C/c3ccccc3O)[nH]c2=O)cc1OC,-86.4% (active)
13,O=C(c1ccc(-c2ccccc2)cc1)C1CCCN(C(=O)c2cncs2)C1 (stereo unspecified),-77.4% (active)
14,CN(C)c1ccc(/C=C/C(=O)c2ccc(C(C)(C)C)cc2)cc1[N+](=O)[O-],19.9%
15,CCOc1ccc(S(=O)(=O)Nc2ccncc2)c(C)c1C,21.3%
16,OC(CN=c1sc2ccccc2n1CC(O)COc1ccccc1)COc1ccccc1 (stereo unspecified),4.84%
17,CCc1ccc(-c2cc(C)no2)cc1S(=O)(=O)NCCc1ccc(S(N)(=O)=O)cc1,9.18%
18,CCN(CC(=O)NCc1cccs1)C(=O)c1cccc(S(=O)(=O)Nc2ccccc2OC)c1,5.29%
19,COc1ccc(-c2nn(-c3ccccc3)cc2/C=C\C(=O)Nc2ccc(C(=O)O)cc2)cc1,21.3%
20,CCN(C(=O)COC(=O)C1CCN(S(=O)(=O)c2ccc(C)c(C)c2)CC1)C1CCS(=O)(=O)C1 (stereo unspecified),-3.07%
21,Cc1ccccc1C(=O)N1CCN(c2ccc(NC(=O)c3cccs3)cc2)CC1,11.9%
22,O=C(/C=C/c1ccco1)Nc1cccc(-c2nc3ccccc3[nH]2)c1,4.93%
23,COc1ccc(/C(N)=N/OC(=O)Cc2ccccc2)cc1,-87.5% (active)
24,Cc1cc(C)c(C(N)=O)c(Cl)n1,-0.00035%

row,Compound,activity change
1,CCOc1ccc(NC(=O)CC(Cc2ccc(Cl)cc2)C(=O)O)cc1 (stereo unspecified),-20.6%
2,CC(=O)c1nn(-c2ccc(C)cc2)cc1C(=O)c1cccc(Br)c1,14.3%
3,Cn1c(N)c(C(=O)COC(=O)C23CC4CC(CC(C4)C2)C3)c(=O)n(C)c1=O,12.7%
4,O=C(Cc1ccc2c(c1)CCCC2)Nc1ccccc1Cl,-3.68%
5,O=C(c1cc(-c2ccc(O)cc2)on1)N1CCOCC1,2.48%
6,COc1ccc(-c2cc(C(=O)N(C)CC(=O)Nc3ccccc3Cl)c3ccccc3n2)cc1OC,20%
7,COc1cc(C(=O)NCc2ccncc2)cc(Br)c1OCc1ccccc1,36.8%
8,Cn1nccc1C(=O)N1CCCC(C(=O)c2ccc(Oc3ccccc3)cc2)C1 (stereo unspecified),-2.94%
9,CN(C(=O)CN1C(=O)S/C(=C\c2ccccc2F)C1=O)C1CCS(=O)(=O)C1 (stereo unspecified),34.2%
10,O=C(Nc1ccc(Oc2ccccc2)cc1)c1ccco1,-96.6% (active)
11,CCCNC(=O)c1ccc(N2CCC3(CC2)CC(c2cccc(Br)c2)=NO3)c(NC(=O)c2ccco2)c1,20.3%
12,CC(C)(C)c1cc(C(=O)N/N=C/c2ccc([N+](=O)[O-])s2)n[nH]1,16.7%
13,C=CCSc1nsc(NC(=O)Nc2cccc(C(C)=O)c2)n1,-85% (active)
14,O=C(Nc1ccccc1)c1ccco1,10.6%
15,COc1ccc(NC(=O)[C@H](NC(=O)[C@@H]2Cc3ccccc3CN2)c2ccccc2)cc1,13.8%
16,O=C(COc1ccc([N+](=O)[O-])cc1)Nc1ccc(N2CCCC2)cc1,44.5%
17,O=C(Cn1nc(C(=O)O)c2ccccc2c1=O)Nc1ccc(F)cc1,18.2%
18,Cc1cccc(-c2noc(-c3ccc(F)cc3)n2)c1,2.4%
19,O=C(c1cc(COc2cccc(C(F)(F)F)c2)on1)N1CCSCC1,-30.7%
20,N/C(=N\OC(=O)CCc1ccccc1)c1cccnc1,-85.7% (active)
21,Cc1ccc(C(=O)O)cc1N1C(=O)CCCC1=O,28.2%
22,CCCc1ccc(OCCNC(=O)c2ccco2)cc1,-83.3% (active)
23,Cc1ccccc1NC(=O)CCOc1ccccc1,-83.3% (active)
24,Cc1csc(OCC(=O)Nc2ccc(C)c(C)c2)n1,15.5%

row,Compound,activity change
1,Cc1cc(C)nc(S/C=C/C(=O)c2ccccc2)n1,4.08%
2,O=C(CCC(=O)c1cccs1)NC1CCCCCC1,-7.35%
3,O=C(c1cc(-c2cccc(O)c2)on1)N1CCc2ccccc2C1,-84.1% (active)
4,N#CCSc1nc(-c2ccccc2)nc2ccc(F)cc12,12.5%
5,Cc1cccnc1CC(C)NC(=O)c1cc(COc2cncc(Cl)c2)on1 (stereo unspecified),10.5%
6,O=C(O)c1ccc(S(=O)(=O)N2CCC(Cc3ccccc3)CC2)cc1,38.4%
7,COc1ccc(Oc2c(Cl)cnn(-c3ccccc3)c2=O)cc1,8.72%
8,COc1ccc(C(=O)NC(=S)NNC(=O)c2c(-c3ccccc3)noc2C)cc1,26.1%
9,COc1ccc(OCCC(=O)c2ccc(OC)cc2)cc1,30.2%
10,CCCNC(=S)N1CCC(NC(=O)C23CC4CC(CC(C4)C2)C3)CC1,28.5%
11,O=S(=O)(c1ccc(Cl)cc1)N1CCCN(c2ccc(C(F)(F)F)cn2)CC1,6.59%
12,O=C(/C=C/c1ccc2c(c1)OCO2)NCc1ccc(F)cc1,-82.8% (active)
13,Cc1nnc(N/N=C/c2ccccn2)[nH]c1=O,-29.7%
14,O=C(CC1NCCNC1=O)Nc1cc(Cl)cc(Cl)c1 (stereo unspecified),4.37%
15,C=CCNC(=S)N/N=C/c1ccc(OCc2ccccc2)cc1,16.4%
16,O=C(Nc1nnc(C2COc3ccccc3O2)o1)c1ccc(F)cc1 (stereo unspecified),-225% (active)
17,Nc1c(-c2ccccc2)nnn1Cc1ccccc1,-76.6% (active)
18,CCc1nnc(NS(=O)(=O)c2ccc(NC(=O)c3cccc(OC(F)(F)C(F)F)c3)cc2)s1,24.2%
19,Cc1cc(C(=O)OCC(=O)Nc2ccc(F)c(F)c2)c(C)o1,-93.5% (active)
20,CCN(CC)CCn1c2c(c(SCC(=O)Nc3ccc(C(C)C)cc3)nc1=O)CCC2,5.82%
21,CN(C)S(=O)(=O)N1CCC(Oc2cccc(C(=O)NCCCC3CCCC3)c2)CC1,1.44%
22,O=C(OCc1cn(-c2ccc(Cl)c(Cl)c2)nn1)c1ccccc1Cl,-28.4%
23,Cc1cccc(N2CCN(S(=O)(=O)c3ccc(-c4cc(C)no4)s3)CC2C)c1 (stereo unspecified),7.14%
24,CSCCC(NC(=O)COc1ccccc1)C(=O)OCC(=O)c1cc2ccccc2o1 (stereo unspecified),8.03%
